Assay outcomes deposited in PubChem BioAssay by National Center for Advancing Translational Sciences (NCATS).
This excerpt belongs to a sample that is enriched for hits.
Pf Dd2 inh – Plasmodium falciparum Dd2 growth inhibition | P. falciparum Dd2 growth, SYBR Green, 72 h | 120,000 tested, 4.3% active | Potency, µM (series often up to 28.9 µM), most hits filed as inhibitors; active = well fitted inhibition curve with a large enough effect; also: nearly all actives have a fitted effect of over 65% in size
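Infected erythrocytes (Dd2, 0.3% parasitemia, 2.5% hematocrit final) are added to compound in RPMI-1640/Albumax II medium, grown 72 h at 37C in low oxygen, then lysed with saponin/Triton-X containing SYBR Green and read by fluorescence.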
Large screens that a line does not name were inactive; ! = a repeat was not active.

CN(Cc1ccccc1)C(=O)[C@@H]1Cc2nc[nH]c2CN1C	none
Cn1cc(C(O)c2nc(Nc3ccc(OC(F)(F)F)cc3)n[nH]2)cn1 (centres undefined)	none
c1ccc(-c2nc(-c3ccncc3)no2)c(OC2CCNC2)c1 (centres undefined)	Pf Dd2 inh 13µM
Cc1nc(-c2c3n(c(=O)n(CC(=O)Nc4cc(F)ccc4F)c2=O)CCCC3)no1	none
FC1(F)CN[C@H](c2nc(-c3ncccn3)no2)C1	none
COc1ccc2[nH]c3c(c2c1)CCNC31CCN(C(=O)Cc2ccncc2)CC1	none
Cc1ccc(CNC(=O)NCC(=O)N2CCCCCNC(=O)CC2c2ccccc2)cc1 (centres undefined)	none
O=C(CCCn1cnnn1)N[C@@H]1COCC[C@@H]1OCC1CCC1	none
CCN(CC)C(=O)C[C@@H]1CCNC[C@@H]1Cc1cc(-c2ccccn2)on1	none
N#Cc1ccc(C(=O)N2CCCCCNC(=O)[C@@H]3CCCC[C@@H]32)cc1	none
CC(=O)N1CCC(NC[C@@H]2C=C(C)[C@H](Cc3nc4ccc(C)cc4[nH]3)C[C@H]2C(C)C)CC1	Pf Dd2 inh 11µM
COCCOC1CCOC2(CCN(C(=O)Cc3ccccc3)CC2)C1 (centres undefined)	none
CCCNC(=O)[C@@H]1Cc2cn(Cc3c(C)noc3C)c3cccc(c23)[C@H](CC(C)C)N1	Pf Dd2 inh 11µM
COc1cc(OC)c(NC(=O)c2ccc3c(Cl)c4c(nc3c2)CCCC4)cc1Cl	none
O=C1NCC2(CCN([S+](=O)([O-])c3cccs3)CC2)Oc2ccccc21	none
Cc1cc(Cl)cc(Cl)c1CNCC1(O)CCCNC1 (centres undefined)	Pf Dd2 inh 7.94µM
CCOC(=O)N1CCc2c(sc3c2c(=O)n(-c2ccc(CC)cc2)c(=O)n3Cc2ccc(F)cc2Cl)C1	Pf Dd2 inh 10µM
CN1CC(=O)N(c2ccccc2F)Cc2c1ncnc2N1CCCCC1	none
COc1ccc(-n2nc3c(N4CCCC(C(=O)NCCc5ccc(C)cc5)C4)nnc(C)c3c2C)cc1 (centres undefined)	Pf Dd2 inh 8.9µM
CN(Cc1cccc(-c2nn[nH]n2)c1)c1cc(C2CC(N)C2)ncn1 (centres undefined)	none
O=C1CCC2(CCN(C(=O)c3ccccc3)CC2)CN1CC1CCCO1 (centres undefined)	none
CC(CNC(=O)c1noc(-c2ccc(F)cc2)n1)c1ccccc1 (centres undefined)	none
c1cncc(-c2cc(-c3cccc4cc[nH]c34)cn3cncc23)c1	Pf Dd2 inh 10µM
CCc1cccc(-n2c(=O)c3cccnc3n2CC(=O)Nc2ccccc2C(=O)OC)c1	none
COc1ccc(C2Cn3nnc(C(=O)NCc4ccc(SC)cc4)c3CO2)cc1 (centres undefined)	none
Fc1cccc(-c2cnc(Nc3ccc(N4CCOCC4)cc3)c3c2CCO3)c1	none
COc1ccccc1Oc1ncccc1CNC(=O)c1ccc(CO)o1	none
CN(Cc1ccccc1)C(=O)C[C@@H]1CCNC[C@@H]1Cc1cc(-c2ccccc2)on1	Pf Dd2 inh 5µM
Cc1cnc(-c2ccncc2)n1C1CCN(C(=O)Cc2ccccc2)CC1	none
O=C(Cc1cn2ccsc2n1)NC1CCOC2(CCOCC2)C1 (centres undefined)	none
COc1ccc(NC(=O)Cn2c(=O)n(-c3ccc(F)cc3)c(=O)c3c2cc(C)n3C)c(OC)c1	none
COc1ccc(-c2cn3nc(N4CCC(C(=O)Nc5cc(Cl)ccc5OC)CC4)sc3n2)cc1	none
O=C1C(N2CCN(S(=O)(=O)c3ccc(Cl)cc3)CC2)CCN1CCc1ccccc1 (centres undefined)	none
CCN1c2cc(C(=O)NCc3cccc(OC)c3OC)ccc2C(=O)N2CCCCCC21 (centres undefined)	none
CC(C)NC(=O)N[C@H]1CCN(C(=O)CC(C)(C)C)[C@@H]1C(=O)N[C@H](Cc1c[nH]c2ccccc12)C(N)=O	none
COCC(=O)NC[C@@H]1C=C(C)[C@H](Cc2nc3ccc(Cl)cc3[nH]2)C[C@H]1C(C)C	Pf Dd2 inh 2.51µM
CCN1CC(C(=O)NCc2noc(Cc3ccccc3)n2)CCC1=O (centres undefined)	none
CCc1ccc(C(=O)NC2CCN(c3cnn(CCOC)c(=O)c3)CC2)cc1	none
COc1ccc(Cl)cc1C(=O)N1CCC(c2n[nH]c(=O)n2-c2ccc(C)cc2)CC1	none
COc1ccc(C(=O)N2CCC3(CC2)CCN(Cc2cccs2)c2ccccc2O3)cc1	none
O=C(Cn1c2ncccc2c(=O)n1-c1ccccc1)Nc1ccc(Cl)cc1C(F)(F)F	none
O=C(O)C(c1cccc(O)c1)N1CCN(C2CCCCC2)C(=O)C1 (centres undefined)	none
CN1C[C@H](O)C[C@H]1c1nc(-c2ccc(OC(F)(F)F)cc2)no1	none
CC1=C[C@@H](CN2CCC(O)CC2)[C@H](C(C)C)C[C@H]1Cc1nnc(-c2ccc(N(C)C)cc2)o1	Pf Dd2 inh 3.5µM
O=C1NC2(CCOCC2)C(=O)N1CC(=O)N1CCCc2ccccc21	none
Cc1ccc(C(=O)NCCSc2c[nH]c3ccccc23)cc1C	none
COC(=O)c1ccccc1NC(=O)O[C@@H]1CO[C@H]2[C@@H]1OC[C@@H]2Nc1nccc(-c2ccc(N(C)C)cc2)n1	Pf Dd2 inh 5µM
CCOC(=O)C1(Cc2ccccc2Cl)CCN(S(=O)(=O)c2ccccc2)CC1	none
COCC(=O)Nc1nc2c(s1)C[C@]1(C)CC[C@@H]3[C@H](OC(=O)[C@H]3C)[C@H]1[C@@H]2C	none
O=C(N[C@H]1C[C@H]2C(=O)NC[C@@H](CCC(=O)N3CCN(c4ccccc4)CC3)N2C1)c1ccco1	none
O=C(O)C1CCc2nnc(C3CCN(C(=O)Cc4ccccc4)CC3)n21 (centres undefined)	none
COc1ccc(NC(=O)CSc2c3c(nc4ccccc24)CCC3)cc1Cl	none
COc1cccc(-c2cc(C3CCN(S(=O)(=O)c4ccc(F)cc4F)CC3)[nH]n2)c1	Pf Dd2 inh 7.1µM
COc1ccc(C)cc1C(=O)NC1CC(c2nnc(CN(C)C)n2C)C1 (centres undefined)	none
CN(C)C(=O)c1cccnc1OC1CCN(C(=O)c2ccc(OC(F)(F)F)cc2)C1 (centres undefined)	none
CCC(=O)N1CCc2cc(Br)cc(S(=O)(=O)N3CCCC(C(=O)Nc4ccc(CC)cc4)C3)c21 (centres undefined)	none
O=C(NCc1ccncc1)C1CN(Cc2cccc(Br)c2)CC12CCOCC2 (centres undefined)	Pf Dd2 inh 3.55µM
O=C(C1CCCC1)N1CCC2(CC1)CC(N(C(=O)c1ccccc1)C1CC1)CCO2 (centres undefined)	none
CN1C(=O)[C@H]2CN(Cc3ccc(F)c(Cl)c3)C[C@H]2C1=O	none
O=C(Nc1ccncn1)[C@@H]1C[C@@H](c2ccc(F)cc2)N(Cc2ccccc2)C1	none
CC(=O)N1Cc2ccccc2CC2(CCCN(C)C2)C1 (centres undefined)	none
COc1ccccc1NC(=O)CSc1nnc(-c2cccc(Cl)c2)o1	none
CC(C)CCN1CCn2c(nn(-c3ccc(Cl)cc3)c2=O)C1	none
Cc1ncsc1CN1C(=O)CO[C@H](c2ccc(NC(=O)c3ccccc3)cc2)[C@H]1CO	none
CC(=O)N1CCC(Cc2ncc(C)n2C2CC2)C1 (centres undefined)	none
CCOC(=O)c1c(C)[nH]c(C)c1S(=O)(=O)N(C)CC(=O)Nc1cc(Cl)ccc1OC	Pf Dd2 inh 10µM
COc1ccc(Nc2cnc3ccc(N4CCOCC4)nn23)cn1	none
CC(C)C(=O)N1[C@@H]2CC[C@H]1CC(NC(=O)c1ccncc1)C2 (some centres undefined)	none
Cc1cccn2c(Nc3ccccc3)c(-c3ccc(N4CCOCC4)cc3)nc12	none
